Results on 39 compounds are retold here after PubChem BioAssay (Tox21).

Records with an inconclusive call do not appear. Activity calls are given as the source filed them. Unless noted, calls follow the shape of the full dose curve.
% is scaled to controls: 0 for no effect and ±100 for the full control effect.

The nature of one assay: qHTS assay to identify small molecule agonists of the NFkB signaling pathway - cell viability counter screen (AID 1159515). Also: nearly all actives have a fitted effect of over 55% in size. The conditions noted are these: NFkB-bla ME-180 viability, CellTiter-Glo luminescence, 5 h; series mostly up to 61 µM; activity, negative = cytotoxic: at the top concentration. The procedure, abridged: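 Luminescence from CellTiter-Glo (30 min, room temperature) gives viability, measured in the same wells as the beta-lactamase reporter read. Cells were NFkB-bla ME-180, 2,000 per well, treated 5 hr with compounds.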
On the technique in general: qHTS replaces the single test concentration by a dilution series.
For `O=[N+]([O-])c1cccc(S(=O)(=O)NCCNS(=O)(=O)c2cccc([N+](=O)[O-])c2)c1`, the “activity, negative = cytotoxic” value was -6.97% (inactive).
With `CCCCC(CC)COC(=O)COc1ccc(Cl)cc1C` (stereo not drawn), the “activity, negative = cytotoxic” value is 8.15% (inactive).
Still for that read-out and setting: the result for `CN1CCN(c2c(F)cc3c(=O)c(C(=O)O)cn4c3c2OCN4C)CC1` reads 5.21% [at 28.5 µM] (inactive); that for `O=C1NCCN1`, -14.8% (inactive); that for `C=CC(C)(O)CCCC(C)CCCC(C)CCCC(C)C` (stereo not drawn), -1.37% (inactive).
The same measure, in the same setting: then `COc1cc2c(N3CCN(C(=O)Nc4ccc(OC(C)C)cc4)CC3)ncnc2cc1OCCCN1CCCCC1`, with -16% (inactive); and `OC(CCCN1CCCCC1)(c1ccccc1)c1ccccc1`, with 0.517% (inactive); and `Nc1c(I)cc(I)c(C(=O)N(CCC(=O)O)c2ccccc2)c1I`, with -0.241% (inactive).
On to `Nc1nccs1`, for which the “activity, negative = cytotoxic” value was -2.76% (inactive).
Take `O=C(O)c1snc(Cl)c1Cl`: the “activity, negative = cytotoxic” value is -4.41% (inactive).
In the case of `CCC1(C)CC(=O)NC1=O` (stereo not drawn), the “activity, negative = cytotoxic” value is 11.2% (inactive).
Same read-out and setting: then `C/C(=N/NC(=O)c1ccncc1)C(=O)O`, with -9.29% (inactive); and `CCn1nc(C)c2c1C(=O)NCC(c1ccc(O)cc1)=N2`, with -0.515% (inactive).
As for `Cc1ccccc1N1C(=O)c2cc(S(N)(=O)=O)c(Cl)cc2NC1C` (stereo not drawn), the “activity, negative = cytotoxic” value was 3.49% (inactive).
Still for that read-out and setting: then `O=S(=O)(c1ccccc1)c1ccc(Cl)cc1`, with 2.37% (inactive); and `Nc1nc(Cl)nc2c1ncn2[C@@H]1O[C@H](CO)[C@@H](O)[C@@H]1F`, with 6.08% (inactive); and `CC(C)C(=O)O`, with 4.25% (inactive).
Still for that read-out and setting: the result for `CCOC(=O)C(C)Oc1ccc(Oc2nc3ccc(Cl)cc3o2)cc1` (stereo not drawn) reads 6.33% (inactive); that for `Oc1cc(O)c(Cl)cc1Cl`, 16.2% [at 78.8 µM] (inactive).
On to `C[C@@H]1C[C@H]2[C@@H]3CCC4=CC(=O)C=C[C@]4(C)[C@@]3(F)[C@@H](O)C[C@]2(C)[C@H]1C(=O)CO`, for which the “activity, negative = cytotoxic” value is 2.59% (inactive).
Take `O=S1OCCO1`: the “activity, negative = cytotoxic” value is 2.02% [at 78.8 µM] (inactive).
For the compound `CC(=O)Nc1ccccc1C`, the “activity, negative = cytotoxic” value was -12% [at 78.8 µM] (inactive).
With `Nc1ccc(S(=O)(=O)O)c(N)c1`, the “activity, negative = cytotoxic” value is -1.5% (inactive).
The same measure, in the same setting: the result for `CCCCN(CCCC)CCCOC(=O)c1ccc(N)cc1` reads 5.08% (inactive).
On the same count and under the same terms, then `C=CC(C)=CCC=C(C)C`, with -4.48% (inactive); and `CCC(C)=O`, with -2.25% (inactive); and `COC(=O)[C@@H]1CC2=CC(=O)CC[C@]2(C)[C@@]23O[C@@H]2C[C@@]2(C)[C@@H](CC[C@@]24CCC(=O)O4)[C@H]13`, with 7.1% (inactive).
As to `NC(=O)Nc1ccc(Cl)cc1`, the “activity, negative = cytotoxic” value was 0.0658% (inactive).
The same measure, in the same setting: then `Cc1ccc(S(=O)(=O)NC2CCCCC2)cc1`, with -3.73% (inactive); and `CO[Si](C)(OC)OC`, with -1.8% (inactive); and `CCCCOC(=O)CCS`, with 10.6% (inactive).
Consider `CCOc1cc(N)c(Cl)cc1C(=O)NCC1CN(Cc2ccc(F)cc2)CCO1` (stereo not drawn), for which the “activity, negative = cytotoxic” value was -21.6% (inactive).
Consider `CN1CCCN=C1/C=C/c1cccs1`, for which the “activity, negative = cytotoxic” value was -6.31% (inactive).
Still for that read-out and setting: the result for `CCCCCCCCCOC(C)=O` reads 10.1% (inactive).
Same read-out and setting: the result for `Cn1c(=O)c2c(ncn2CC(=O)O)n(C)c1=O` reads 3.54% (inactive); that for `N#C[C@@H]1C[C@@H]2C[C@@H]2N1C(=O)[C@@H](N)C12CC3CC(CC(O)(C3)C1)C2`, 7.45% (inactive); that for `O=C(O)c1ccc(CO)o1`, -23.5% [at 78.8 µM] (inactive).
Turning to `CN1Cc2cc(C(=O)N3CCC(C4CCNCC4)CC3)ccc2N[C@@H](CC(=O)O)C1=O`, the “activity, negative = cytotoxic” value is 1.07% (inactive).
Still for that read-out and setting: the result for `CC1(C)C2=CCCC(C)(C)[C@]23CC[C@H]1C3` reads -6.36% (inactive).

Another assay in a line: qHTS assay to identify small molecule agonists of the endoplasmic reticulum stress response signaling pathway (AID 1159516; active = well fitted activation curve with a large enough effect in the signal ratio in the repeat runs, not every such curve was filed as active; the % refers to the signal ratio). To be noted: ESRE-bla HeLa, ER stress beta-lactamase reporter, 5 h; series mostly up to 61 µM; activation: at the top concentration. The procedure, abridged: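 Read-out is beta-lactamase cleavage of a FRET substrate (405 nm excitation; 460 and 530 nm emissions) in ESRE-bla HeLa cells after a 5 hr compound exposure at 37 C. Substrate incubation ran 2 hr at room temperature.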
Regarding `O=[N+]([O-])c1cccc(S(=O)(=O)NCCNS(=O)(=O)c2cccc([N+](=O)[O-])c2)c1`, the “activation” value was -3.45% (inactive).
On the same count and under the same terms, the result for `CCCCC(CC)COC(=O)COc1ccc(Cl)cc1C` (stereo not drawn) reads -0.124% (inactive).
Still for that read-out and setting: then `CN1CCN(c2c(F)cc3c(=O)c(C(=O)O)cn4c3c2OCN4C)CC1`, with 0.697% [at 28.5 µM] (inactive); and `O=C1NCCN1`, with -0.748% (inactive).
Still for that read-out and setting: then `C=CC(C)(O)CCCC(C)CCCC(C)CCCC(C)C` (stereo not drawn), with 0.811% (inactive).
Take `COc1cc2c(N3CCN(C(=O)Nc4ccc(OC(C)C)cc4)CC3)ncnc2cc1OCCCN1CCCCC1`: the “activation” value was 2.56% (inactive).
Regarding `OC(CCCN1CCCCC1)(c1ccccc1)c1ccccc1`, the “activation” value was -0.421% (inactive).
Turning to `Nc1c(I)cc(I)c(C(=O)N(CCC(=O)O)c2ccccc2)c1I`, the “activation” value is -7.13% (inactive).
For the compound `Nc1nccs1`, the “activation” value was -6.37% (inactive).
In the case of `O=C(O)c1snc(Cl)c1Cl`, the “activation” value was -4.21% (inactive).
`CCC1(C)CC(=O)NC1=O` (stereo not drawn): the “activation” value was -0.426% (inactive).
The same measure, in the same setting: then `C/C(=N/NC(=O)c1ccncc1)C(=O)O`, with 1.08% (inactive); and `CCn1nc(C)c2c1C(=O)NCC(c1ccc(O)cc1)=N2`, with -3.31% (inactive).
Still for that read-out and setting: then `Cc1ccccc1N1C(=O)c2cc(S(N)(=O)=O)c(Cl)cc2NC1C` (stereo not drawn), with -2.22% (inactive).
Consider `O=S(=O)(c1ccccc1)c1ccc(Cl)cc1`, for which the “activation” value was -3.21% (inactive).
Take `Nc1nc(Cl)nc2c1ncn2[C@@H]1O[C@H](CO)[C@@H](O)[C@@H]1F`: the “activation” value is -0.632% (inactive).
Still for that read-out and setting: the result for `CC(C)C(=O)O` reads -1.93% (inactive); that for `CCOC(=O)C(C)Oc1ccc(Oc2nc3ccc(Cl)cc3o2)cc1` (stereo not drawn), 0.981% (inactive).
Still for that read-out and setting: the result for `Oc1cc(O)c(Cl)cc1Cl` reads -2.57% [at 78.8 µM] (inactive).
On to `C[C@@H]1C[C@H]2[C@@H]3CCC4=CC(=O)C=C[C@]4(C)[C@@]3(F)[C@@H](O)C[C@]2(C)[C@H]1C(=O)CO`, for which the “activation” value was -5.38% (inactive).
In the case of `O=S1OCCO1`, the “activation” value was -0.363% [at 78.8 µM] (inactive).
On the same count and under the same terms, the result for `CC(=O)Nc1ccccc1C` reads -2.82% [at 78.8 µM] (inactive).
Same read-out and setting: then `Nc1ccc(S(=O)(=O)O)c(N)c1`, with -2.9% (inactive); and `CCCCN(CCCC)CCCOC(=O)c1ccc(N)cc1`, with -2.61% (inactive).
Still for that read-out and setting: then `C=CC(C)=CCC=C(C)C`, with -4.19% (inactive).
Consider `CCC(C)=O`, for which the “activation” value is -1.87% (inactive).
On the same count and under the same terms, the result for `COC(=O)[C@@H]1CC2=CC(=O)CC[C@]2(C)[C@@]23O[C@@H]2C[C@@]2(C)[C@@H](CC[C@@]24CCC(=O)O4)[C@H]13` reads 3.89% (inactive); that for `NC(=O)Nc1ccc(Cl)cc1`, 2.19% (inactive); that for `Cc1ccc(S(=O)(=O)NC2CCCCC2)cc1`, -3.72% (inactive).
On to `CO[Si](C)(OC)OC`, for which the “activation” value is -0.811% (inactive).
For the compound `CCCCOC(=O)CCS`, the “activation” value was 5.62% (inactive).
Same read-out and setting: then `CCOc1cc(N)c(Cl)cc1C(=O)NCC1CN(Cc2ccc(F)cc2)CCO1` (stereo not drawn), with -0.22% (inactive).
On to `CN1CCCN=C1/C=C/c1cccs1`, for which the “activation” value was 3.11% (inactive).
The same measure, in the same setting: the result for `CCCCCCCCCOC(C)=O` reads -0.606% (inactive).
As for `Cn1c(=O)c2c(ncn2CC(=O)O)n(C)c1=O`, the “activation” value is 1.61% (inactive).
For the compound `N#C[C@@H]1C[C@@H]2C[C@@H]2N1C(=O)[C@@H](N)C12CC3CC(CC(O)(C3)C1)C2`, the “activation” value was 3.08% (inactive).
In the case of `O=C(O)c1ccc(CO)o1`, the “activation” value is -0.561% [at 78.8 µM] (inactive).
The same measure, in the same setting: the result for `CN1Cc2cc(C(=O)N3CCC(C4CCNCC4)CC3)ccc2N[C@@H](CC(=O)O)C1=O` reads -1.12% (inactive); that for `CC1(C)C2=CCCC(C)(C)[C@]23CC[C@H]1C3`, -4.17% (inactive).
